Giardia killer – Giardia lamblia killing. Giardia lamblia trophozoite viability. actives 0.15% (n = 340,000). AID 540267. activity change, % at 7.66 µM, hits read low; in the data active = activity change below about -80%; inconclusive = between about -30% and that limit;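 also: parasites exposed to compound for two days anaerobically before the ATP read; % is scaled to controls: 0 for no effect and ±100 for the full control effect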
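Giardia lamblia trophozoites (100 cells/well) were incubated with compounds for 48 h at 37 deg C under anaerobic conditions. Viability was read as ATP content by one-step luminescence after 15-30 min at room temperature.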
KB-V1 MDR tox – KB-V1 MDR subline cytotoxicity. KB-V1 MDR cells viability, CellTiter-Glo, 72 h. Potency, µM (doses to about 46.1 µM), usual class: cytotoxic. actives 3.4% (n = 400,000). AID 1347076; also: potency is read from the fitted curve at half-maximal effect; % is scaled to controls: 0 for no effect and ±100 for the full control effect; nearly all actives have a fitted effect of over 60% in size
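Readout: CellTiter-Glo luminescence, 10 min after addition. Cells: KB-V1 MDR subline, 72 h at 37 degrees C with compound. Analysis: corrected, normalized data fitted to concentration-effect curves.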
SW480 rerep – induces DNA re-replication in SW480 colon adenocarcinoma cells; SW480 DNA re-replication, Hoechst DNA content imaging, 48 h; Potency, µM (highest dose often 46.1 µM), inactives show at the top dose re-replication activation, hits mostly activators; actives 1.8% (n = 340,000); also: potency is read from the fitted curve at half-maximal effect; % of control where 0% means no effect; nearly all actives have a fitted effect of over 55% in size
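250 cells/well; 23 nL cpd via pin tool; 48 hr, 37 C, 5% CO2; Hoechst 40 min; imager read of total nuclear intensity, ex 405/em 500-530 nm.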
MCF10A rerep – DNA re-replication induction in MCF 10a cells; MCF 10A DNA re-replication, Hoechst nuclear intensity, 48 h; Potency, µM (series often up to 46.1 µM), for inactives: at the highest dose activity, positive = re-replication, actives largely listed as activators; actives 2.9% (n = 350,000); also: potency is read from the fitted curve at half-maximal effect; % of control where 0% means no effect; nearly all actives have a fitted effect of over 50% in size
ASM inhibitor – blocks human secretory acid sphingomyelinase; P17405; placental ASM, HMU-PC fluorogenic substrate, 60 min; Potency, µM (top dose mostly 57.5 µM), for the others: at the highest dose activity change, negative = inhibition, most hits filed as inhibitors; actives 0.006% (n = 340,000); also: potency is read from the fitted curve at half-maximal effect
Target sequence (P17405 47-631 limits assumed): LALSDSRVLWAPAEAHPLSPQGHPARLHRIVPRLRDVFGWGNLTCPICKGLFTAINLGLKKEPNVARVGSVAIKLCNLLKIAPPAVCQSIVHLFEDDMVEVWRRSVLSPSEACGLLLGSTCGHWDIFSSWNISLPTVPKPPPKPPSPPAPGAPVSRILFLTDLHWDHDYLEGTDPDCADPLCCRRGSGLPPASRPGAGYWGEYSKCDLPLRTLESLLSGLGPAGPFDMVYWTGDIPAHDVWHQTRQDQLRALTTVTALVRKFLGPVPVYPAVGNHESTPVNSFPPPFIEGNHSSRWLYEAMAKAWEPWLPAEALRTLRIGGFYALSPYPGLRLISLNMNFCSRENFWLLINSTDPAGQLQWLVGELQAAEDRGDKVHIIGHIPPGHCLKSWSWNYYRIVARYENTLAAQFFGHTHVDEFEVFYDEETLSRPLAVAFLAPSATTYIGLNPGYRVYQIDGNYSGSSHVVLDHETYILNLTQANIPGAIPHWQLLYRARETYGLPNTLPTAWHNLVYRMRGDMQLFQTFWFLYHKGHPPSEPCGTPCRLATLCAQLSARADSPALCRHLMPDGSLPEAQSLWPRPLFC
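Fluorescence read-out (Ex 386 nm, Em 447 nm) after stopping the reaction at pH 10. Enzyme: ASM from human placenta; substrate HMU-PC0, 9 uM final; 60 min, 37 °C. Compound preincubation 10 min, ambient temperature.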
KB-3-1 tox – kills parental KB-3-1 adenocarcinoma cells; KB-3-1 viability, CellTiter-Glo ATP luminescence, 72 h; Potency, µM (highest dose often 46.1 µM), most hits filed as cytotoxic; actives 1.4% (n = 400,000); AID 1347075; also: potency is read from the fitted curve at half-maximal effect; % is scaled to controls: 0 for no effect and ±100 for the full control effect; nearly all actives have a fitted effect of over 60% in size
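Luminescent ATP read-out (CellTiter-Glo) measures survival of drug-naive KB-3-1 cells after 72 h compound exposure at 37 °C. Titration series was screened from lowest to highest concentration, with DMSO vehicle plates as background controls.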
The depositor's hits bear a star; i = inactive; ? = inconclusive; . = no result given; ! = a repeat was not active; [ ] = another dose, or the depositor's remark. Compounds with a hit are over-represented: about 6.9% of the library has one in this group of screens. Unless noted, calls follow the shape of the dose curve; as a rule, active = well fitted curve in the direction sought with a large enough effect; inconclusive = small, poorly fitted or top-dose-only effect, or another doubt; inactive = no such curve, though single readings can be large; an effect the other way counts as inactive or inconclusive.

SMILES | Giardia killer | KB-V1 MDR tox | SW480 rerep | MCF10A rerep | ASM inhibitor | KB-3-1 tox
CCCCOn1c(C)c(C(=O)OCC)c2c3no[n+]([O-])c3ccc21 | -10.3 | i | -0.5% | 4.4% | -4.3% | i
CC(=O)Nc1ccc(SC[C@H](Cc2ccccc2)N2CC[C@@H](N)CCC2=O)cc1 | . | i | . | . | . | i
CC(C)C(=O)N1CCN(c2ccc([N+](=O)[O-])cc2Cl)CC1 | 26.9 | 20.6µM* | -5.8% | -4.1% | -3.3% | i
O=C(NCc1cccs1)C1CC(c2ccc(Cl)cc2)=NO1 (centres undefined) | -3.2 | ? | ? | 9.2µM* | 5.1% | ?
COc1cccc(/C=N/NC(=O)c2ccc3nc[nH]c3c2)c1O | -15.5 | i | ? | 5.3% | 8.9% | i
CCOc1ccc(NS(=O)(=O)c2ccc(NS(=O)(=O)c3ccc(SC)cc3)cc2)cc1 | -17.4 | 23.1µM* | 0.0% | ? | -13.6% | i
COc1ccc(C(CNC(=O)c2cccc(S(=O)(=O)N3CCCc4ccccc43)c2)N(C)C)cc1 (centres undefined) | 15.9 | 2.31µM* | ? | 17.0% | 1.1% | ?
CCN(CC)S(=O)(=O)c1cccc(C(=O)OCC(=O)C23CC4CC(CC(C4)C2)C3)c1 | -15.5 | 14.6µM* | 5.8% | 15.5% | 3.1% | ?
COc1ccc(NS(=O)(=O)CC23CCC(CC2=O)C3(C)C)cc1 (centres undefined) | 5.0 | ? | -3.5% | 5.6% | -0.4% | i
C[C@H](NC(=O)c1cc2c([nH]c3ccccc32)c(-c2ccccc2)n1)C(=O)O | 0.1 | ? | -4.9% | -16.0% | 18.7% | i
COc1ccc(CNC(=S)N/N=C/c2ccc(OC)c(OC)c2)cc1 | 27.9 | i | 2.0% | 22.7% | 12.0% | i
O=C1/C(=C\c2ccc([N+](=O)[O-])cc2)CCc2ccccc21 | -90.8* | i | -1.9% | 0.4% | 2.6% | i
Cc1c(NC(=O)/C=C/c2cn(-c3ccccc3)nc2-c2ccc(F)cc2)c(=O)n(-c2ccccc2)n1C | -20.3 | i | 18.4% | 18.4µM* | -2.3% | ?
CCN(CC(=O)NCc1cccs1)C(=O)c1ccc([N+](=O)[O-])o1 | -90.7* | i | 21.1% | 15.7% | 3.9% | i
Cc1nc(N)nc(Nc2ccc(C#N)cc2)c1Br | -4.0 | i | 116.4% | -3.4% | 5.1% | i
COC(=O)C1CCN(C(=O)c2oc3c(Cl)cc(C)cc3c2C)CC1 | 7.7 | i | -5.4% | 4.9% | -1.9% | i
CN(C)C(=O)COc1ccccc1C(=O)OCC(=O)N(CCC#N)c1ccccc1 | . | ? | . | . | . | i
CCOC(=O)c1nc2nc(-c3cccs3)cc(C(F)(F)F)n2n1 | -5.3 | i | 0.8% | -45.4% | i | i
Cc1cccc(N2CCN(c3ccc4cc(S(=O)(=O)N5CCCCC5)ccc4n3)CC2)c1C | -13.8 | i | 21.8% | ? | 3.1% | i
Clc1nnc(N/N=C/c2ccccc2)c2ccccc12 | 9.1 | ? | ? | 18.4µM* | -13.3% | ?
COC(=O)CNC(=O)c1cn(CC(C)C)c(=O)c2cc(OC)c(OC)cc12 | 4.2 | i | -11.2% | 4.3% | -0.5% | i
Cc1ccc(S(=O)(=O)N2CCN(C(=O)[C@H](Cc3ccccc3)NC(=O)c3ccco3)CC2)cc1C | -5.4 | 11.6µM* | 0.4% | 1.5% | 0.9% | i
O=C(N/N=C/c1ccc(-c2cccc([N+](=O)[O-])c2)o1)[C@H]1C[C@@H]1c1ccccc1 | -14.5 | ? | -4.4% | 12.2% | 1.1% | i
N=c1c(C(=O)NC2CCCCC2)cc2c(=O)n3ccccc3nc2n1Cc1cccnc1 | 15.7 | i | 14.6µM* | ? | i | i
Cc1ccc(C(=O)C2CCN(CC(=O)Nc3nc(C)cs3)CC2)cc1 | 9.5 | 20.6µM* | -1.6% | 3.2% | 1.9% | i
SMILES | Giardia killer | KB-V1 MDR tox | SW480 rerep | MCF10A rerep | ASM inhibitor | KB-3-1 tox
C[C@]12CC[C@@H]3c4ccc(OC(=O)c5ccccc5)cc4CC[C@H]3[C@@H]1CC[C@@H]2O | 1.7 | 20.6µM* | -43.3% | 29.9µM*! | -21.8% | ?
COc1cccc(CNC(=O)c2nnn(CC(=O)Nc3cccc(C)c3)c2N)c1 | 26.1 | i | -2.0% | -0.2% | 0.1% | i
CCOc1ccc(NC(=S)NNC(=S)Nc2cccc(C(F)(F)F)c2)cc1 | 0.1 | i | 24.8% | ? | -7.9% | i
CCc1ccccc1NC(=O)N1CCN(c2nnc(C)c3c(C)n(-c4ccccc4)nc23)CC1 | . | i | . | . | . | i
CN(Cc1ccccc1)S(=O)(=O)c1ccc(Cl)c(C(=O)NCc2ccc3c(c2)OCO3)c1 | -17.3 | 11.6µM* | -99.7% | -1.6% | -3.3% | i
COC(=O)c1cc(C(=O)N2CCN(c3cccc(C)c3C)CC2)cc([N+](=O)[O-])c1 | -5.4 | i | 4.11µM* | ? | 0.3% | 5.8µM*
CCOC(=O)c1c(N2C(=O)Nc3cc(Cl)c(Cl)cc3N2O)sc2c1CCCCC2 | -9.7 | i | -0.1% | 2.31µM* | -2.6% | i
O=C(NCCc1nc2ccccc2n1CCOc1cccc2ccccc12)C1CCCCC1 | 0.2 | i | . | . | . | i
CCOC(=O)CNC(=O)CSc1nnc(CCc2nc3ccccc3[nH]2)n1C | -13.6 | i | -4.9% | 0.9% | -0.3% | i
COC(=O)c1cc(C(=O)N2CCN(c3ccccc3OC)CC2)cc([N+](=O)[O-])c1 | 18.6 | 1.3µM* | 2.06µM* | 1.16µM* | -1.9% | 1.16µM*
Cn1c(SCc2c(Cl)cccc2Cl)nnc1-c1cccs1 | 15.4 | 18.4µM* | 1.0% | -0.1% | 1.6% | i
c1nc(NCc2ccc3c(c2)OCO3)c2cc(-c3ccc4c(c3)OCCO4)ccc2n1 | 7.1 | i | 0.8%[9.22 µM] | 9.2µM* | -13.6% | i
CCCCCc1c(-c2cccc(F)c2)ncn1CCc1ccccc1OC | . | 8.2µM* | . | . | . | ?
CCCCN(CC)CCCNC(=O)CS(=O)(=O)Cc1nc(-c2ccc(C)cc2)oc1C | . | i | . | . | . | i
CN1c2ccccc2-c2nc(SCC(=O)Nc3ccccc3C(F)(F)F)ncc2S1(=O)=O | . | i | . | . | . | i
CCCCC(=O)NC(c1cccc([N+](=O)[O-])c1)c1ccc2cccnc2c1O (centres undefined) | -0.3 | ? | ? | ? | -3.5% | ?
COc1ccc2[nH]c(C)cc(=O)c2c1 | 11.3 | i | -3.4% | -1.4% | 5.1% | i

Source: PubChem BioAssay (National Center for Advancing Translational Sciences (NCATS))
